Screening results: PubChem, Johns Hopkins Ion Channel Center
Most compounds without a hit are left out; they make up all but 1.6% or so of the library.
KCNQ2 enhance: enhances the rat KCNQ2 potassium channel; O88943; CHO-K1 KCNQ2, FluxOR thallium flux fluorescence; hits give high values; B-score at 10 µM; hit rate 0.54% among 310,000;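 active = fluorescence ratio B-score at least 3 SD of library B-scores, with initial fluorescence B-score within 3 of them, cut at about 5.3 in these data; same plate scores as AID 2156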;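 also: B-score of peak minus minimum over baseline fluorescence ratio after K+ and Tl+ stimulus; positive B-score means potentiation of KCNQ2 with more thallium influx and brighter signal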
KCNQ2 inh: inhibitors of rat KCNQ2 potassium channel | O88943 | CHO-K1 KCNQ2, FluxOR thallium flux, 20 min; hits give low values | hit rate 1.1% among 310,000 | AID 2156 | B-score at 10 µM;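 active = fluorescence ratio B-score at most minus 3 library SDs, with starting brightness B-score within 2 library SDs, cut at about -5.5 in these data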
Kir21 conf inh: confirmation of mouse Kir2.1 potassium channel inhibitors. shares compounds with KCNQ2 enhance. Kir2.1-expressing cells, FluxOR thallium flux fluorescence; hits give low values. Tl flux remaining, % of negative control (hits give low values), % at 10 µM. hit rate 41% among 2,300. AID 2032;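 active = Primary-screen hit whose thallium flux fell at least 3 control SD below untreated wells in both duplicates, with normal baseline fluorescence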
Target sequence (P35561 whole entry, looked up): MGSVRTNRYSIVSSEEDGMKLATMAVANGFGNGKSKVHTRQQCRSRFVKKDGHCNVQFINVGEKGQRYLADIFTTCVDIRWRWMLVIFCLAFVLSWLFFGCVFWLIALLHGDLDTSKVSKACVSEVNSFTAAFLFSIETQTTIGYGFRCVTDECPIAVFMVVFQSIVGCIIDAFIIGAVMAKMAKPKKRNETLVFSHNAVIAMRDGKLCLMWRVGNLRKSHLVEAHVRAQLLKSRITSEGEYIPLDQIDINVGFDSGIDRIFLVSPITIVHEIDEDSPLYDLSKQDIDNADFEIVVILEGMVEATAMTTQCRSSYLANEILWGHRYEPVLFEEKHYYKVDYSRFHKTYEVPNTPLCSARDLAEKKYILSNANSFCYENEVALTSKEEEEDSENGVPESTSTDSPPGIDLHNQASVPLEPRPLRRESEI
HEK293 ctr: counter-screen for Kir2.1 inhibitors: effect in parental HEK293 cells; shares compounds with KCNQ2 enhance; FluxOR thallium flux fluorescence; 0% = unstimulated blank wells; FluxOR signal as % of negative control (100 = no effect), % at 10 µM; hit rate 19% among 2,300; AID 2105;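 active = dye signal at least 3 control SD above or below untreated wells in both duplicates, raw fluorescence within 3, either direction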;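 also: percent is based on the flux ratio of peak minus minimum fluorescence over baseline F0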
CHO-K1 ctr: counter-screen for KCNQ2 potentiators: effect in parental CHO-K1 cells. shares compounds with KCNQ2 enhance. FluxOR thallium flux fluorescence; zero = vehicle mean+3SD, 100% = vehicle-minus-blank window. activity increase over 3SD of controls, % at 10 µM. hit rate 43% among 1,200;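 active = signal rise of at least 3 SD above the untreated control mean, in both duplicate wells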;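 also: counter screen of KCNQ2 potentiator hits so any rise reflects channel-independent effects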
KCNQ1 pot spec: human KCNQ1 counter-target activity of KCNQ2 potentiators. shares compounds with KCNQ2 enhance. CHO KCNQ1 stable, FluxOR thallium flux fluorescence; beyond 3SD, as % of vehicle-control signal. activation over 3SD threshold, % at 10 µM. hit rate 28% among 1,200. AID 2283;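 active = fluorescence ratio rise of at least 3 SD of vehicle wells above their mean, in both replicate wells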
KCNQ2 pot confirm: rat KCNQ2 channel potentiator confirmation; shares compounds with KCNQ2 enhance; CHO-KCNQ2 cells, FluxOR thallium flux fluorescence; potentiation, less the hit threshold, % at 10 µM; hit rate 68% among 1,200; AID 2287;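 active = fluorescence ratio rising 3 SD or more over the vehicle control mean in both replicates, plus primary screen hit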;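 also: peak minus minimum thallium fluorescence divided by baseline after K/Tl stimulus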
Kir2-1 sel: selectivity of KCNQ2 potentiators: effect on mouse Kir2.1 | shares compounds with KCNQ2 enhance | hit rate 2% among 1,200 | HEK293 Kir2.1, FluxOR thallium flux fluorescence | activity over 3SD threshold, % at 10 µM;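 active = fluorescence ratio rise of at least 3 SD above the vehicle-control mean, seen in both replicates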
KCNQ2 W236L MoA: potentiates the retigabine-insensitive rat KCNQ2 W236L mutant channel. hit rate 10% among 940. shares compounds with KCNQ2 enhance. current increase over 3SD of negative controls (%), hits give high values, % at 25 µM. CHO KCNQ2-W236L, automated patch clamp current;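 active = current increase at least 3 SD of the untreated controls above them in both duplicate recordings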
Large screens that a line does not name were inactive (follow-up assays come after a bar, where shown).

COc1ccc(-c2oc3ccccc3c(=O)c2OCC(=O)O)cc1	none
O=C(CNC(=O)c1ccccc1)NCC(O)c1ccc([N+](=O)[O-])cc1 (configuration not stated)	none
Cn1c(C(=O)NCCc2c[nH]c3ccccc23)cc2sccc21	none (no result: KCNQ2 enhance)
CCC(CC)C1C(C#N)=C(N)Oc2cc(C)oc(=O)c21 (configuration not stated)	none
COc1ccc(-c2csc(NC(=O)c3ccccc3Br)c2C(=O)O)cc1	none
Cc1ccc(CC(=O)O/N=C(\N)Cc2ccc([N+](=O)[O-])cc2)cc1	none (no result: KCNQ2 enhance)
COc1cccc(C(=O)NCC(c2cccs2)N2CCc3ccccc32)c1 (configuration not stated)	none (no result: KCNQ2 enhance)
CN(C)c1ccc(C(=O)c2ccc(O)cc2O)cc1	none | Kir21 conf inh inactive | HEK293 ctr inactive
Cn1c(=S)[nH]c2scc(-c3cccs3)c2c1=O	KCNQ2 enhance 19 | Kir21 conf inh inactive | HEK293 ctr 465% | CHO-K1 ctr 119 | KCNQ1 pot spec inactive | KCNQ2 pot confirm 88 | Kir2-1 sel inactive | KCNQ2 W236L MoA inactive
CCCC(=O)NCCc1nc2ccccc2n1CCC	none
c1ccc(COc2ccc(OCCCNC3CCCC3)cc2)cc1	none (no result: KCNQ2 enhance) | Kir21 conf inh 30.0% | HEK293 ctr inactive
Cc1ccc2nc(Cl)c(CNCc3ccccc3)cc2c1	none (no result: KCNQ2 enhance) | Kir21 conf inh 20.5% | HEK293 ctr inactive
COc1ccccc1-c1cc(C(F)(F)F)nc(N2CCCC2)n1	none
CCN(CC)c1ccc(/C=C/C(=O)c2cccnc2)cc1	none (no result: KCNQ2 enhance)
Cc1cccc(N2C(=O)N3[C@@H]4c5ccccc5OC[C@@H]4[C@@H](c4ccccc4)[C@@]3(C)C2=O)c1	none (no result: KCNQ2 enhance)
COc1ccccc1CNCC(c1ccccc1)c1ccccc1	none (no result: KCNQ2 enhance) | Kir21 conf inh 48% | HEK293 ctr inactive
O=C(CSc1nc2ccccc2o1)Nc1ccccc1N1CCOCC1	none | Kir21 conf inh 56% | HEK293 ctr inactive
CCn1c(SCC(=O)NC2CCCc3ccccc32)nnc1-c1cccs1 (configuration not stated)	none (no result: KCNQ2 enhance)
CCCn1ncc(/C=N/O)c1C	none (no result: KCNQ2 enhance)
Cc1ccc(-c2nnc(N3CCN(C(=O)c4cccs4)CC3)c3ccccc23)cc1	none (no result: KCNQ2 enhance)
Cc1cc(C)c(OCCNCc2ccccc2)c(C)c1	none (no result: KCNQ2 enhance)
COc1ccc(CNn2c(-c3cccc(C)c3)nc3ccccc3c2=O)cc1OC	none (no result: KCNQ2 enhance)
CCc1ccccc1Nc1nc(N)nc(COC(=O)c2cccn2C)n1	none
Nc1c(C(=O)OCC(=O)NCc2ccccc2)[nH]c(=O)[nH]c1=O	none (no result: KCNQ2 enhance)
C/C=C/c1ccc(OCCOc2cc(C=O)ccc2OC)c(OC)c1	none
CC(CCc1ccc(O)cc1)NCCc1ccc(O)c(O)c1 (configuration not stated)	none
CCCC[n+]1ccn(-c2nc3c([N+](=O)[O-])cccc3n2C)c1	none (no result: KCNQ2 enhance)
COc1ccc(C(CNC(=O)c2oc3ccc(OC)cc3c2C)N2CCCC2)cc1 (configuration not stated)	none (no result: KCNQ2 enhance)
CSC(=S)N/N=C/c1ccccc1	KCNQ2 enhance 9.34 | Kir21 conf inh inactive | HEK293 ctr 218.5% | CHO-K1 ctr inactive | KCNQ1 pot spec 9.4 | KCNQ2 pot confirm 7.4 | Kir2-1 sel inactive | KCNQ2 W236L MoA inactive
CCCCCCCCNc1ncnc2ccccc12	none (no result: KCNQ2 enhance) | Kir21 conf inh inactive | HEK293 ctr 128%
